Experiment [1] can be described thus: compound effects on lung adenocarcinoma cell viability – A549, calcein-AM fluorescence, 48 h, basal, profiling panel (AID 1162). Particulars: higher = more signal.
Experiment [2] in a line: compound effects on differentiated 3T3-L1 adipocyte viability – cell-based, 3T3-L1 adipocytes, calcein-AM fluorescence, 48 h, basal, profiling panel (AID 1163). Particulars: 3T3-L1 adipocytes viability, higher = more signal.
A short description of experiment [3]: compound effects on hepatocellular carcinoma cell viability – HepG2, calcein-AM fluorescence, 48 h, basal, profiling panel (AID 1164). Particulars: higher = more signal.
Experiment [4] is described as follows: compound effects on multiple myeloma cell viability – MM1S, calcein-AM fluorescence, 48 h, basal, profiling panel (AID 1165).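 Further: viability of MM1S multiple myeloma cells under basal unstimulated conditions.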 The note with it: higher = more signal.
The nature of experiment [5]: calcein-AM signal in unstimulated myeloma cells – cell-based, calcein-AM fluorescence, 48 h, PK04 Diversity Set, profiling panel (AID 1166).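 Further: cells grown under basal conditions without added stimulus.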 The note with it: RPMI8226 myeloma viability, higher = more signal.
Experiment [6] is described as follows: JC-1 mitochondrial signal, unstimulated HepG2 cells – cell-based, JC-1 fluorescence, 24 h, 100 nL compound, profiling panel (AID 1167). Particulars: HepG2 mitochondrial potential, higher = more signal.
Experiment [7] in a line: JC-1 mitochondrial signal, unstimulated adipocytes – cell-based, JC-1 fluorescence, 3T3-L1 adipocytes, 24 h, 100 nL compound, profiling panel (AID 1168). Particulars: JC-1 mitochondrial fluorescence, higher = more signal, called active from +8 up or from −8 down.
Experiment [8] in a line: JC-1 mitochondrial signal, unstimulated myeloma cells – cell-based, JC-1 fluorescence, RPMI8226, 24 h, 100 nL compound, profiling panel (AID 1169). Particulars: JC-1 mitochondrial potential fluorescence, higher = more signal.
A short description of experiment [9]: JC-1 mitochondrial signal, unstimulated MM1S myeloma – cell-based, JC-1 fluorescence, 24 h, 100 nL compound, profiling panel (AID 1170). Particulars: MM1S mitochondrial potential, higher = more signal.
A short description of experiment [10]: resazurin metabolic signal in A549 cells – cell-based, resazurin fluorescence, 24 h, PK04 Diversity Set, profiling panel (AID 1171). The note with it: A549 viability, higher = more signal, called active from +8 up or from −8 down. In general terms: Resazurin is reduced to fluorescent resorufin, in cell work by metabolically active cells.

Molecules are shown by their SMILES. Activity calls are given as the source filed them.
Further: test concentration not given here.

Consider `CCCC[C@@H]1C[C@H]1[C@@H](NC(=O)c1ccco1)c1ccc(C(=O)OC)cc1`, for which the z-score is -1.06 in experiment [1]; -1.16 in experiment [2]; -0.998 in [3]; -1.77 in experiment [4]; -2.42 in experiment [5]; -2.68 in experiment [6]. Also, the z-score was -2.2 (inactive) in experiment [7], -0.705 in experiment [8], -1.19 in experiment [9] and -0.136 (inactive) in [10].
For `C=C(C)C1C(=C)CN([C@H](CO)c2ccccc2)C1=O` (stereo not given in full), the z-score in experiment [1] was -0.488; in experiment [2], 0.783; in experiment [3] it was -0.764; in experiment [4], 0.0188; in [5], -2.01; in experiment [6], -0.113. Also, the z-score in experiment [7] was 0.113 (inactive); in experiment [8], -0.175; in experiment [9] it was -0.761; in experiment [10], 1.02 (inactive).
Take `CN1C(=O)C2C=CC(C(O)c3cc(C(F)(F)F)cc(C(F)(F)F)c3)N(N3CCCCC3)C2C1=O` (stereo not given): the z-score in [1] is 0.704; in experiment [2] it was 0.421; in experiment [3], 0.499; in [4] it was -1.02; in experiment [5], -0.533; in experiment [6], -0.672. Further, the z-score in experiment [7] was -0.205 (inactive); in experiment [8] it was 0.462; in experiment [9], -0.444; in experiment [10] it was 0.113 (inactive).
For the molecule `COC(=O)[C@@]1(Cc2ccccc2)[C@H]2c3cc(C(=O)N4CCCC4)n(Cc4cccc5ccccc45)c3C[C@H]2CN1C(=O)c1ccccc1`, the z-score in experiment [1] is -0.692; in [2], -0.57; in experiment [3], -0.824; in [4] it was -1.42; in experiment [5], -3.92; in experiment [6], 1.04. For the same molecule, the z-score in experiment [7] was -2.12 (inactive); in experiment [8], -0.784; in experiment [9] it was -1.74; in experiment [10] it was -1.19 (inactive).
Consider `COCCOC(=O)N1C(=O)[C@@]2(c3cc(C#CCCO)ccc31)[C@H](C(=O)Nc1nc3ccccc3s1)[C@H]1C(=O)O[C@H](c3ccccc3)[C@H](c3ccccc3)N1[C@@H]2c1ccc(OCCO)cc1`, for which the z-score in [1] was -0.324; in experiment [2] it was -0.0713; in [3] it was 0.555; in [4] it was -0.315; in experiment [5], -0.234; in [6], -3.53. For the same molecule, the z-score in experiment [7] is 0.823 (inactive); in experiment [8] it was -0.371; in experiment [9], -1.41; in [10] it was 1.24 (inactive).
Turning to `CCOC(=O)C[C@H]1[C@H](OC(=O)Cc2ccc3c(c2)OCO3)[C@@H](NC(=O)c2ccc(-c3ccccc3)cc2)c2cc(OCCCO)ccc2N1C(=O)c1ccc2ccccc2n1`, the z-score in [1] was 1.8; in experiment [2], 2.75; in [3], 1.65; in experiment [4], 0.218; in experiment [5] it was -0.472; in experiment [6], 2.72. Moreover, the z-score is 0.61 (inactive) in [7], -0.233 in [8], -0.903 in experiment [9] and 0.562 (inactive) in experiment [10].
For `COc1ccc(C(O)C2C=CC3C(=O)N(c4ccccc4)C(=O)C3N2Nc2ccc(C(C)C)cc2)cc1OCc1ccccc1` (stereo not given), the z-score in [1] is 0.997; in experiment [2] it was -1.42; in experiment [3] it was 0.915; in [4], -0.737; in experiment [5], -0.63; in [6], -0.318. The z-score was -0.116 (inactive) in experiment [7], -0.427 in experiment [8], -0.173 in experiment [9] and -0.193 (inactive) in experiment [10].
As for `[N-]=[N+]=NCc1ccccc1C[C@]1(C(=O)NCC(O)CO)N=C(c2ccc(OCCCO)cc2)O[C@H]1c1ccccc1` (stereo not given in full), the z-score is -0.691 in experiment [1]; 0.0311 in experiment [2]; -1.25 in experiment [3]; -2.42 in [4]; -1.81 in [5]; -1.31 in [6]. For the same molecule, the z-score was -0.142 (inactive) in [7], -0.547 in [8], -0.727 in experiment [9] and -0.246 (inactive) in experiment [10].
Take `CN1C(=O)C2C=CC(C(O)c3cccs3)N(Nc3ccccc3)C2C1=O` (stereo not given): the z-score in experiment [1] is -0.439; in [2], -0.612; in experiment [3] it was -0.436; in experiment [4], -1.64; in [5], -0.535; in [6], -0.693. The z-score in experiment [7] is -0.841 (inactive); in experiment [8] it was -0.0836; in experiment [9], -0.528; in [10], -0.654 (inactive).
`O=C(NCc1ccccc1)[C@@]1(Cc2ccccc2)N=C(c2ccc(OCCCO)cc2)O[C@H]1c1ccccc1`: the z-score was -2.86 in [1]; 0.967 in experiment [2]; -2.26 in [3]; -1.42 in experiment [4]; -3.32 in experiment [5]; 1.19 in [6]. Besides, the z-score is -0.357 (inactive) in experiment [7], -1.02 in experiment [8], -1.55 in experiment [9] and -0.331 (inactive) in experiment [10].
With `COc1ccc(CCNC(=O)[C@@]2(Sc3ccc(C)cc3)CC(=O)N(C3CCCCC3)[C@@H]2c2ccc(CO)cc2I)cc1`, the z-score in experiment [1] is 1.06; in [2], -0.475; in experiment [3], -0.242; in experiment [4] it was -2.14; in [5], -2.93; in experiment [6] it was -0.836. Moreover, the z-score in experiment [7] is -0.792 (inactive); in experiment [8], -0.632; in experiment [9], -1.33; in [10] it was 1.11 (inactive).
For the molecule `CN1C(=O)C2C=CC(C(O)c3ccccc3)N(Nc3ccccc3)C2C1=O` (stereo not given), the z-score in experiment [1] was -1.3; in experiment [2], -0.559; in [3], -0.761; in experiment [4], -1.4; in experiment [5] it was 0.362; in experiment [6], -1.69. Further, the z-score in experiment [7] is -0.441 (inactive); in [8], 0.636; in [9], -0.207; in experiment [10] it was -1.26 (inactive).
As to `C=CCNC(=O)[C@H]1[C@@H]2C(=O)O[C@@H](c3ccccc3)[C@@H](c3ccccc3)N2[C@@H](c2ccc(O)cc2)[C@]12C(=O)N(C(=O)OCCOC)c1ccc(C#CCNC(N)=O)cc12`, the z-score was -0.755 in experiment [1]; 0.0896 in experiment [2]; 0.264 in experiment [3]; -0.303 in [4]; -0.479 in experiment [5]; -1.33 in experiment [6]. Besides, the z-score in experiment [7] was 0.817 (inactive); in experiment [8], -0.294; in [9], 0.179; in [10], -0.157 (inactive).
For the molecule `Cc1ccc(C(C)CC(O)C2C=CC3C(=O)N(C)C(=O)C3N2NC(=O)OC(C)(C)C)o1` (stereo not given), the z-score in experiment [1] was 0.987; in experiment [2] it was -0.515; in experiment [3] it was 0.917; in experiment [4], -0.193; in experiment [5], -0.883; in experiment [6], -0.768. For the same molecule, the z-score in experiment [7] is -0.632 (inactive); in [8] it was -0.876; in experiment [9], -0.357; in [10], 0.543 (inactive).
For `COC(=O)[C@@]1(Cc2ccc(F)cc2)[C@@H]2[C@@H](CC(=O)[C@H]2CC(=O)C(=O)N(C)C)CN1C(=O)c1ccccc1`, the z-score is -0.294 in experiment [1]; -1.19 in [2]; 0.27 in experiment [3]; -0.886 in experiment [4]; -1.73 in experiment [5]; 1.65 in [6]. Also, the z-score was -0.554 (inactive) in experiment [7], -0.00425 in experiment [8], -1.92 in [9] and -2 (inactive) in experiment [10].
